Columns and labels:
Assay in all cases: universal protein binding microarray (PBM); transcription factors of Arabidopsis thaliana; high values mean tight binding
Settings in all cases: protein: recombinant; tags: GST; chain copies: 2; dsDNA, one strand shown
GST-ANAC092(1-176) = target: T1, GST-ANAC092(1-176) (Arabidopsis thaliana, UniProt Q9FKA0 1-176)
T1 sequence: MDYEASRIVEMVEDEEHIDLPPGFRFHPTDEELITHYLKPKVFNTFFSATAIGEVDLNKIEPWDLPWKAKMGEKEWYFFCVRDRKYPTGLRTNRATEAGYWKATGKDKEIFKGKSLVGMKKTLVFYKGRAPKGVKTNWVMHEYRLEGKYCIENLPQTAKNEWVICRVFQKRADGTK
Summary of the method: (§1)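 GST-tagged proteins (NAC-domain, full-length or DNA-binding-domain) were induced in cells, with zinc acetate supplied for zinc-finger proteins, then purified on glutathione–Sepharose 4B. Each was tested in duplicate at 200 to 500 nM final on custom all-10-mer Agilent 4 × 180K arrays rendered double-stranded by primer extension. The binding value is the normalised enrichment score (E-score) across gapped and ungapped 8-mers.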

GST-NTL6(1-168) = GST-NTL6(1-168) (Arabidopsis thaliana, UniProt Q9SCK6 1-168)
Summary of the method: as §1

GST-ANAC019 NAC domain = target: T2, GST-ANAC019 NAC domain (Arabidopsis thaliana, UniProt Q9C932 14-162)
T2 sequence: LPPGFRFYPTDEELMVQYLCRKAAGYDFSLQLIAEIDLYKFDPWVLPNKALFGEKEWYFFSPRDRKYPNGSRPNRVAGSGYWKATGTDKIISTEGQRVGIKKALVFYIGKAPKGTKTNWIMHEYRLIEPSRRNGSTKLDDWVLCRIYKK
Summary of the method: as §1

GST-ANAC055(1-171) = target: T3, GST-ANAC055(1-171) (Arabidopsis thaliana, UniProt Q9LDY8 1-171)
T3 sequence: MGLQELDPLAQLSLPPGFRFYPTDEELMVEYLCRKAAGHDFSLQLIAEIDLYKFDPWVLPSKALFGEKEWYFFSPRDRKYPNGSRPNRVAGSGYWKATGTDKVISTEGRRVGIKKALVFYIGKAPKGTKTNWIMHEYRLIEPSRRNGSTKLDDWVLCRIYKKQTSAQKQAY
Summary of the method: as §1

GST-ATAF1 NAC domain = target: T4, GST-ATAF1 NAC domain (Arabidopsis thaliana, UniProt Q39013 7-158)
T4 sequence: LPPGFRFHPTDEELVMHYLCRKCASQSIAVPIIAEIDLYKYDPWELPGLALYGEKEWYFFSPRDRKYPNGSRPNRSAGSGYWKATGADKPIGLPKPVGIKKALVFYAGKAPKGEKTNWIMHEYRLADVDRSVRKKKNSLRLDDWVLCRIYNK
Summary of the method: as §1

[1] = target: T5, GST-ANAC092(1-285) full length (Arabidopsis thaliana, UniProt Q9FKA0 1-285)
T5 sequence: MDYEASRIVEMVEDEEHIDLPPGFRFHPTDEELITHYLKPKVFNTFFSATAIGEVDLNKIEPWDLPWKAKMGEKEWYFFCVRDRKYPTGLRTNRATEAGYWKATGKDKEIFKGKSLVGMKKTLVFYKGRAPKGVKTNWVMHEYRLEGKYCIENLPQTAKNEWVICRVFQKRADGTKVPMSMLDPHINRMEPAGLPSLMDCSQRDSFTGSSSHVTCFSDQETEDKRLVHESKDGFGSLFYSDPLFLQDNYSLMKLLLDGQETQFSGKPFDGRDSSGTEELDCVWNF
Summary of the method: as §1

GST-NAP(1-166) = target: T6, GST-NAP(1-166) (Arabidopsis thaliana, UniProt O49255 1-166)
T6 sequence: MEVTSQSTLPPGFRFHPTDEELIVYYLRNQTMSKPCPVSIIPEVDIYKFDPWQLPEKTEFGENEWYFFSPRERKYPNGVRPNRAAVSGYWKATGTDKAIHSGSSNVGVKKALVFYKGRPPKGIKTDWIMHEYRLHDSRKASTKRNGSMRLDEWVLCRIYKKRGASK
Summary of the method: as §1

GST-NST2(1-184) = target: T7, GST-NST2(1-184) (Arabidopsis thaliana, UniProt Q9M274 1-184)
T7 sequence: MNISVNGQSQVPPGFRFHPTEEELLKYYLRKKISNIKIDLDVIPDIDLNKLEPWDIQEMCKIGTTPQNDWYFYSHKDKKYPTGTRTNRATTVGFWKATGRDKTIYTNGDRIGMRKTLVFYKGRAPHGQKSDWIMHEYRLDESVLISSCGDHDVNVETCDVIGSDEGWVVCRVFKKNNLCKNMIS
Summary of the method: as §1

GST-SND1(1-203) = target: T8, GST-SND1(1-203) (Arabidopsis thaliana, UniProt Q9LPI7 1-203)
T8 sequence: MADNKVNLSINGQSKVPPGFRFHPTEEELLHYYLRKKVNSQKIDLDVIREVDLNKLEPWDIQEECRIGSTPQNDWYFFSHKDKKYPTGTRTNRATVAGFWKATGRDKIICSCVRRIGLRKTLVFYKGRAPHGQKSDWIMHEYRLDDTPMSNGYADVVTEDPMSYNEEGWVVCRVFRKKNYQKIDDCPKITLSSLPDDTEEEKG
Summary of the method: as §1

GST-VND3 NAC domain = target: T9, GST-VND3 NAC domain (Arabidopsis thaliana, UniProt Q9FH59 12-162)
T9 sequence: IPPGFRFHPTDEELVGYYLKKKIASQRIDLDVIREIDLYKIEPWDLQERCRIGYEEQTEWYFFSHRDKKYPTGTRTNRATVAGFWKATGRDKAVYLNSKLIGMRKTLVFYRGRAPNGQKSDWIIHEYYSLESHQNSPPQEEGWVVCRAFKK
Summary of the method: as §1

GST-VND7 NAC domain = target: T10, GST-VND7 NAC domain (Arabidopsis thaliana, UniProt Q9C8W9 9-158)
T10 sequence: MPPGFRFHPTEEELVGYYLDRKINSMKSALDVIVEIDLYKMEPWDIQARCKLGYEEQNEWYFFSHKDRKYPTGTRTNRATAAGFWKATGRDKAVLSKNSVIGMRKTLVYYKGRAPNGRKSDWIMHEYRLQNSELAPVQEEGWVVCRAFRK
Summary of the method: as §1

GST-NTL8 NAC domain = target: T11, GST-NTL8 NAC domain (Arabidopsis thaliana, UniProt Q9XIN7 14-156)
T11 sequence: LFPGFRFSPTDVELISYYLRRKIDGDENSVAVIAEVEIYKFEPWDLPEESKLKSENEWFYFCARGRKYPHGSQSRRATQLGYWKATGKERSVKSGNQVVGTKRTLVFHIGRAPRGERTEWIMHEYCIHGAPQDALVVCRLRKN
Summary of the method: as §1

Sequence of GST-NTL6(1-168) (Q9SCK6 1-168): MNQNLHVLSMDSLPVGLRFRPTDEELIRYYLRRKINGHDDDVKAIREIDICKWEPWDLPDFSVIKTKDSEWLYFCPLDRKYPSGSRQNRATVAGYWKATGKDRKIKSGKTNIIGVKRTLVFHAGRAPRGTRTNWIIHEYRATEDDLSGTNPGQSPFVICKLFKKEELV

| Sequence | binding signal (GST-ANAC092(1-176)) [E-score] | binding signal (GST-NTL6(1-168)) [E-score] | binding signal (GST-ANAC019 NAC domain) [E-score] | binding signal (GST-ANAC055(1-171)) [E-score] | binding signal (GST-ATAF1 NAC domain) [E-score] | binding signal [1] [E-score] | binding signal (GST-NAP(1-166)) [E-score] | binding signal (GST-NST2(1-184)) [E-score] | binding signal (GST-SND1(1-203)) [E-score] | binding signal (GST-VND3 NAC domain) [E-score] | binding signal (GST-VND7 NAC domain) [E-score] | binding signal (GST-NTL8 NAC domain) [E-score] |
| --- | --- | --- | --- | --- | --- | --- | --- | --- | --- | --- | --- | --- |
| GTACGTTA | 0.42 | 0.0779 | 0.0888 | 0.226 | 0.325 | 0.426 | 0.173 | 0.316 | 0.415 | 0.253 | 0.148 |  |
| AATGCCGT | 0.335 | 0.0523 | 0.428 | 0.391 | 0.342 | 0.365 | 0.366 | 0.114 | 0.0974 | 0.407 | 0.4 |  |
| CTTACGTA | 0.423 | 0.161 | 0.457 | 0.421 | 0.407 | 0.435 | 0.363 | 0.313 | 0.405 | 0.43 | 0.433 | 0.219 |
| CACGTAAA | 0.425 | 0.0987 | 0.43 | 0.414 | 0.332 | 0.431 | 0.35 | 0.293 | 0.289 | 0.414 | 0.346 |  |
| ACGTAATA | 0.425 | 0.176 | 0.351 | 0.375 | 0.276 | 0.434 | 0.346 | 0.298 | 0.387 | 0.377 | 0.273 | 0.142 |
| GGAGGTAA | 0.079 | 0.202 | 0.0898 | 0.0701 | 0.137 | 0.122 | 0.146 | 0.106 | 0.19 | 0.139 | 0.0814 | 0.435 |
| CGTTTCCC | 0.244 | 0.14 | 0.176 | 0.176 | 0.108 | 0.274 | 0.28 | 0.0635 | 0.265 | 0.179 | 0.186 | 0.422 |
| AAGTAAAG | 0.275 | 0.432 | 0.107 | 0.168 | 0.189 | 0.32 | 0.0549 | 0.265 | 0.328 | 0.175 | 0.181 | 0.27 |
| ACGCAAAT | 0.418 | 0.0591 | 0.268 | 0.232 | 0.262 | 0.42 | 0.235 | 0.265 | 0.325 | 0.325 | 0.281 | 0.0579 |
| ACGCAACT | 0.472 | 0.105 | 0.477 | 0.433 | 0.416 | 0.472 | 0.478 | 0.39 | 0.422 | 0.462 | 0.462 | 0.0824 |
| GTTACGTA | 0.463 | 0.214 | 0.482 | 0.473 | 0.463 | 0.456 | 0.483 | 0.337 | 0.442 | 0.471 | 0.477 | 0.319 |
| AAGTAAGC | 0.284 | 0.404 | 0.104 | 0.158 | 0.199 | 0.358 | 0.0599 | 0.171 | 0.361 | 0.21 | 0.272 | 0.337 |
| AAGGTAAC | 0.233 | 0.309 | 0.141 | 0.185 | 0.142 | 0.285 | 0.151 | 0.232 | 0.188 | 0.154 | 0.194 | 0.441 |
| AAGCAAAG | 0.302 | 0.342 | 0.176 | 0.125 | 0.0761 | 0.369 | 0.11 | 0.278 | 0.403 | 0.198 | 0.25 | 0.222 |
| GCACGAAA | 0.401 | 0.0615 | 0.253 | 0.197 | 0.165 | 0.441 | 0.245 | 0.0864 | 0.211 | 0.173 | 0.145 | 0.0576 |
| CCACGTAA | 0.359 | 0.0826 | 0.432 | 0.37 | 0.306 | 0.393 | 0.308 | 0.157 | 0.0962 | 0.326 | 0.341 | 0.167 |
| CACGCAAA | 0.487 | 0.107 | 0.421 | 0.348 | 0.292 | 0.486 | 0.385 | 0.389 | 0.426 | 0.396 | 0.419 | 0.0878 |
| ATGACGTA | 0.443 | 0.0683 | 0.372 | 0.346 | 0.374 | 0.437 | 0.404 | 0.317 | 0.446 | 0.437 | 0.386 | 0.098 |
| ATTCCGTA | 0.209 | 0.17 | 0.456 | 0.385 | 0.308 | 0.342 | 0.381 | 0.194 | 0.239 | 0.434 | 0.374 | 0.0978 |
| GCGTATAA | 0.375 | 0.0699 | 0.0915 | 0.23 | 0.229 | 0.409 | 0.181 | 0.285 | 0.399 | 0.213 | 0.161 | 0.11 |
| CTTAAGTA | 0.154 | 0.416 | 0.0907 | 0.178 | 0.207 | 0.198 | 0.0567 | 0.207 | 0.267 | 0.218 | 0.182 | 0.264 |
| AACGTAAG | 0.32 | 0.196 | 0.132 | 0.213 | 0.255 | 0.366 | 0.204 | 0.262 | 0.436 | 0.289 | 0.226 | 0.124 |
| ACGTTTCC | 0.411 | 0.141 | 0.312 | 0.343 | 0.327 | 0.432 | 0.354 | 0.255 | 0.381 | 0.347 | 0.359 | 0.439 |
| CACGGAAG | 0.372 | 0.0727 | 0.471 | 0.435 | 0.343 | 0.403 | 0.367 | 0.12 | 0.164 | 0.435 | 0.428 | 0.129 |
| TAAGCAAA | 0.201 | 0.431 | 0.113 | 0.208 | 0.202 | 0.308 | 0.103 | 0.291 | 0.409 | 0.248 | 0.252 | 0.241 |
| AACGTAAT | 0.293 | 0.183 | 0.266 | 0.32 | 0.359 | 0.357 | 0.286 | 0.309 | 0.449 | 0.359 | 0.274 | 0.114 |

From publication PMC4081100, “A DNA-binding-site landscape and regulatory network analysis for NAC transcription factors in Arabidopsis thaliana”
